Measurements published in PubChem BioAssay (NCATS).
Results filed as inconclusive are left out. The source made the active and inactive calls. Unless noted, calls come from the whole dose curve; as a rule, active = well fitted curve in the direction sought with a large enough effect; inconclusive = small, poorly fitted or top-dose-only effect, or another doubt; inactive = no such curve, though single readings can be large; an effect the other way counts as inactive or inconclusive.

How the values were obtained:
[1] = target: Rap guanine nucleotide exchange factor 3 (Homo sapiens) (UniProt O95398); test: Confirmatory qHTS for antagonist of cAMP-regulated guanine nucleotide exchange factor 3 (EPAC1) (AID 1645880); note: nearly all actives have a fitted effect of over 55% in size; note: potency is the fitted concentration of half-maximal effect
In short: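 Nucleotide exchange uses 100 nM EPAC1, 250 nM RAP1B-BODIPY-GDP and 50 uM GDP, with compounds in a concentration-titration series. After 5 min at room temperature, fluorescence (480 nm ex/540 nm em) is read every 5 min for 30 min. Data are normalized to control ATA and DMSO.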

[2] = target: Rap guanine nucleotide exchange factor 3 (Homo sapiens) (UniProt O95398); test: Confirmatory qHTS for agonist of cAMP-regulated guanine nucleotide exchange factor 3 (EPAC1) (AID 1645881); note: nearly all actives have a fitted effect of over 75% in size; note: potency is the fitted concentration of half-maximal effect;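 for activation: EPAC1 catalysed release of BODIPY-GDP from Rap1B seen as fluorescence loss; 100% = effect of cAMP agonist control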
[3] = target: Rap guanine nucleotide exchange factor 4 (Homo sapiens) (UniProt Q8WZA2); test: Confirmatory qHTS for agonist of cAMP-regulated guanine nucleotide exchange factor 4 (EPAC2) (AID 1645884);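 note: nucleotide exchange releases bodipy-GDP from Rap1 and this lowers its fluorescence; nearly all actives have a fitted effect of over 65% in size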; note: potency is the fitted concentration of half-maximal effect; for activation: % is set by controls: 0 for no effect and ±100 for the full control effect
[4] = target: Rap guanine nucleotide exchange factor 4 (Homo sapiens) (UniProt Q8WZA2); test: Confirmatory qHTS for antagonist of cAMP-regulated guanine nucleotide exchange factor 4 (EPAC2) (AID 1645885); note: nearly all actives have a fitted effect of over 25% in size; note: potency is the fitted concentration of half-maximal effect
[5] = AP1 Signaling Pathway (AID 357; active = well fitted curve in either direction with a large enough effect, not every such curve was filed as active; note: % is set by controls: 0 for no effect and ±100 for the full control effect)
In short: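 AP-1-bla ME-180 cells with beta-lactamase reporter under AP-1 response element, stimulated with EC50 EGF; compounds titrated, 5 hours at 37 degrees Celsius. CCF4 read at 460/530 nm ratio; positive and negative modulators judged by AC50.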

[6] = NFAT Signaling Pathway (AID 444; active = well fitted curve in either direction with a large enough effect, not every such curve was filed as active;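 note: carbachol stimulus at about its EC50 of 1 µM final; % is set by controls: 0 for no effect and ±100 for the full control effect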); conditions: Jurkat NFAT-bla M1, carbachol, beta-lactamase ratio, 5 h; at 17.2 µM (top of the series)
In short: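 Jurkat cells carrying an NFAT-driven β-lactamase reporter and co-transfected muscarinic M1 receptor were treated with compound plus carbachol (1 uM final, an EC50 level) for 5 h at 37 °C. CCF4 loading followed for 1 h at RT; 460/530 nm ratio gave %activity.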

[7] = target: Glucocorticoid receptor (Homo sapiens) (UniProt P04150); test: GR-GFP Redistribution (AID 450;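 active = compounds whose dose series gives a full or clear partial fitted curve of increased nuclear translocation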; note: potency is the fitted concentration of half-maximal effect); conditions: U2OS GR-GFP nuclear translocation, laser cytometry, 2 h
[8] = target: Rap guanine nucleotide exchange factor 3 (Homo sapiens) (UniProt O95398); test: Counterscreen qHTS for antagonist of cAMP-regulated guanine nucleotide exchange factor 3 (EPAC1) (AID 1645888);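 note: fluorescence loss as bound BODIPY-GDP is released from Rap1B; % of control where 0% means no effect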
In short: (§1)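 Measured: fluorescence of BODIPY-GDP bound to Rap1B, which falls as exchange proceeds. Conditions include 50 uM competing GDP, 5 and 30 min reads, and a later cAMP challenge for antagonist detection.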

[9] = target: Rap guanine nucleotide exchange factor 3 (Homo sapiens) (UniProt O95398); test: Counterscreen qHTS for agonist of cAMP-regulated guanine nucleotide exchange factor 3 (EPAC1) (AID 1645889); note: nearly all actives have a fitted effect of over 40% in size; note: potency is the fitted concentration of half-maximal effect; for activation: % of control where 0% means no effect
In short: as §1

[10] = target: Tumor susceptibility gene 101 protein (Homo sapiens) (UniProt Q99816); test: qHTS Assay for Iinhibitors of HIV-1 Budding by Blocking the Interaction of PTAP/TSG101: Hit Validation (AID 651600); note: nearly all actives have a fitted effect of over 70% in size; note: potency is the fitted concentration of half-maximal effect
In short: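 Fluorescence polarization binding assay: Tsg101 binding domain (10 uM final) pre-dispensed with compounds, then FITC-labeled PTAP-motif peptide (50 nM final) added; 20 min at r.t. in HEPES pH 7.5 buffer with NaCl, Tween 20, EDTA, TCEP.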

[11] = Stat Signaling Pathway (AID 446; active = well fitted curve in either direction with a large enough effect, not every such curve was filed as active;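 note: ME-180 cervical cancer cells given 40 pM IL-6 alongside compound; SIE-controlled beta-lactamase reporter measured as 460/530 nm FRET emission ratio; % is set by controls: 0 for no effect and ±100 for the full control effect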)
In short: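 IL-6/STAT signaling read in ME-180 cells via an SIE beta-lactamase reporter. Stimulus was 40 pM IL-6 (its AC50) for 5 hrs, so both activation and inhibition register.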

Sequence of Rap guanine nucleotide exchange factor 3 (Homo sapiens) (O95398 whole entry, looked up): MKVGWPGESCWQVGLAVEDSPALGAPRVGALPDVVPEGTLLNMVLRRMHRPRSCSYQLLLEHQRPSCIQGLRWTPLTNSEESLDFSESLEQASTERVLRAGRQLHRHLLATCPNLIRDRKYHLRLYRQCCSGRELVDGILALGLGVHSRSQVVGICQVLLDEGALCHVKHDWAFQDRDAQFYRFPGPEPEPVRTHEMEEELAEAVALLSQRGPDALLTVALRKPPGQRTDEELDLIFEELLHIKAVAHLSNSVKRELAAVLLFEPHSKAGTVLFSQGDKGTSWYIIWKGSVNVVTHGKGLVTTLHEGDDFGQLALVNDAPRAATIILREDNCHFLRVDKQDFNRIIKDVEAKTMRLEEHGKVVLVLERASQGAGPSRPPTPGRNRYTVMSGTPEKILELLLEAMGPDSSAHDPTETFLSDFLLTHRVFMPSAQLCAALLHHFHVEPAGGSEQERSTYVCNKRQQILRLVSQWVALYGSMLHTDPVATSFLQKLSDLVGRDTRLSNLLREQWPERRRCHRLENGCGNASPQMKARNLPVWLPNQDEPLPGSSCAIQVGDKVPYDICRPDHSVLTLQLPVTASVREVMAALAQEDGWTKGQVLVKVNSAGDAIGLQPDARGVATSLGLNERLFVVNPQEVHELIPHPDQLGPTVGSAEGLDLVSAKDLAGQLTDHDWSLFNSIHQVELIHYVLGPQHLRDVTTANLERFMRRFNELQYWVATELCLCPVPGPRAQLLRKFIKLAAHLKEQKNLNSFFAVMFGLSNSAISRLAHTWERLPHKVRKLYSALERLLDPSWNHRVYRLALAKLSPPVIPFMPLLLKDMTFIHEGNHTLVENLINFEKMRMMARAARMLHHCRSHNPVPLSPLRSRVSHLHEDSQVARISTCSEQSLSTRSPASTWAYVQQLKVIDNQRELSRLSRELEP
Sequence of Rap guanine nucleotide exchange factor 4 (Homo sapiens) (Q8WZA2 whole entry, looked up): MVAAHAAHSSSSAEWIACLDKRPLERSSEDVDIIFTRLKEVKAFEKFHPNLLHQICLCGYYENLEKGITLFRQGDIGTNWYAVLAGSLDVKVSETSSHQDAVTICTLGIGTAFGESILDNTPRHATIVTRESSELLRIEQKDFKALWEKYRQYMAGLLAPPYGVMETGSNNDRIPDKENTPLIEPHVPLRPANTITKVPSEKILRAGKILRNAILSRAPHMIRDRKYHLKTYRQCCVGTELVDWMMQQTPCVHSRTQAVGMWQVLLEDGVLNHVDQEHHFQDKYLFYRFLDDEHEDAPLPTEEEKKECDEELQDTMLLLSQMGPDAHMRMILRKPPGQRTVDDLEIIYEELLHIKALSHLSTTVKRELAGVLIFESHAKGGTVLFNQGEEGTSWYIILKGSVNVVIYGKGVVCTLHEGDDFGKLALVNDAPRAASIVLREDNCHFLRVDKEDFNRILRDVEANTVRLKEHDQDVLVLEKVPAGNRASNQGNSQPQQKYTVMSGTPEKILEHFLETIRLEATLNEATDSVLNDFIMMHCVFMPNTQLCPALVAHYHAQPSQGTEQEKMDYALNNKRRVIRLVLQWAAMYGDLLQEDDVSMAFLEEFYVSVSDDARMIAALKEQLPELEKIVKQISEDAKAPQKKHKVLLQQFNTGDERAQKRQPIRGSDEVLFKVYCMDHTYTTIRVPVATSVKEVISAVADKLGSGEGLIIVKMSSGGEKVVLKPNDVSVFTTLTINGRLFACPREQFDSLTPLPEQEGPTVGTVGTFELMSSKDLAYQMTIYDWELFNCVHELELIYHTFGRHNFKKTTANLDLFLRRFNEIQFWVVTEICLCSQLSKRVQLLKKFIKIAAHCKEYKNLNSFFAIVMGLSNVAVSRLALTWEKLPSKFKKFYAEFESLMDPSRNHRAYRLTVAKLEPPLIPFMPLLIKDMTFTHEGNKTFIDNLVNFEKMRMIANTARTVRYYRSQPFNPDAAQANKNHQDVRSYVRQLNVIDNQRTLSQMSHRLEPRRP
Sequence of Glucocorticoid receptor (Homo sapiens) (P04150 whole entry, looked up): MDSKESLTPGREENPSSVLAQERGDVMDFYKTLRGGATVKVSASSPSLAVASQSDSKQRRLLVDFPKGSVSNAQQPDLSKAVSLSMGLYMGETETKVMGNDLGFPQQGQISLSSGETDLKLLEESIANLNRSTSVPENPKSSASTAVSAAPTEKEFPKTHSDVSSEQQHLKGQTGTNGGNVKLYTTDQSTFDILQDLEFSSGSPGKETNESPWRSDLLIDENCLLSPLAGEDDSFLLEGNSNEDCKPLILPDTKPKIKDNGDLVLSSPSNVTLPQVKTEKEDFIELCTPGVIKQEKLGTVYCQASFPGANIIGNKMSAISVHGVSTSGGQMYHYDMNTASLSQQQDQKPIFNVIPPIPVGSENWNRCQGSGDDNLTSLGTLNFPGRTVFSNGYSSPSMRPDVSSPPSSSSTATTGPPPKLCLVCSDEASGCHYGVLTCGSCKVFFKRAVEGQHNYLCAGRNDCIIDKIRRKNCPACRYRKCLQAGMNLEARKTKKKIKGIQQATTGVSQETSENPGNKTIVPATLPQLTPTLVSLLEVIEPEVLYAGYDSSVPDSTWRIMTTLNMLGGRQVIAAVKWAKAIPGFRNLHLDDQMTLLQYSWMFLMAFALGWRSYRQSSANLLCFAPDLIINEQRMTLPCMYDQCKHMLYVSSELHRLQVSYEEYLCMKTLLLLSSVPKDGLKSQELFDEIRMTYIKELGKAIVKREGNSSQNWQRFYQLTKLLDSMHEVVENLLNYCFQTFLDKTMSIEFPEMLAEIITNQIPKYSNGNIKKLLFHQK
Sequence of Tumor susceptibility gene 101 protein (Homo sapiens) (Q99816 whole entry, looked up, the tested form may be a part): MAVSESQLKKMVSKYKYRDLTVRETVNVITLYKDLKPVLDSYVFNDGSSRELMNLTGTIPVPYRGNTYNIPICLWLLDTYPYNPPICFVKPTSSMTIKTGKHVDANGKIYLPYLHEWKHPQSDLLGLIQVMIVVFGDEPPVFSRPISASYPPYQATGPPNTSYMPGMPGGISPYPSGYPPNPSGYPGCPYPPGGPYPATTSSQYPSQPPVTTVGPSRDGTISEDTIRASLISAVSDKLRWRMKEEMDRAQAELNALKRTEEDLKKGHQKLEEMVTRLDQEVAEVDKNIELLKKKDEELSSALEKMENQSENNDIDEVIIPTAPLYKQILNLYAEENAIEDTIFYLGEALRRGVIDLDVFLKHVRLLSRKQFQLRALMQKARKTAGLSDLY

CCOC(=O)[C@]12Cc3ccsc3[C@H]1N(Cc1ccccc1)C(=O)c1ccccc12
inactive: Potency [1] | Potency [2] | Potency [3]

O=C1NC(=S)N(c2ccccc2)C(=O)/C1=C/c1ccco1
inactive: Potency [2] | Potency [3] | Potency [4]
active: Potency [1] 9.53 µM

CCCCn1c(O)c(C=NCCN2CCCCC2)c(=O)[nH]c1=O
inactive: outcome [5] | activity change, negative = inhibition [6] -9.1% | Potency [7] > 20.6 µM | Potency [1] | Potency [2] | Potency [3] | outcome [8]
active: Potency [4] 75.7 µM

OC1/C(=C/c2ccc(C(F)(F)F)cc2)N2CCC1CC2 (configuration not stated)
inactive: Potency [1] | Potency [2] | Potency [3] | Potency [4] | outcome [8]

O=C(c1cc(Cl)cc(Cl)c1)N1Cc2ccccc2-n2nncc2C1
inactive: Potency [1] | Potency [2] | activation [3] -5.36% [at 17.1 µM, percent relative to cAMP agonist control] | activity change, negative = inhibition [4] -20.5% [at 12.7 µM] | activity change, negative = inhibition [8] 29.2% [at 30.8 µM] | activation [9] 5.77% [at 30.8 µM]

CN1C(=O)/C(=C/c2cccn2-c2ccc3ccccc3c2)C(=O)NC1=S
active: Potency [1] 33.8 µM
inactive: Potency [2] | Potency [3] | Potency [4] | outcome [8]

COCCCn1c(N)c(C(=O)NCCC(C)C)c2nc3ccccc3nc21
inactive: Potency [2] | activation [3] 8.34% [at 17.1 µM, percent relative to cAMP agonist control] | activity change, negative = inhibition [4] -14.1% [at 12.7 µM] | activity change, negative = inhibition [8] 2.52% [at 30.8 µM]
active: Potency [1] 56.2 µM

Cc1ccc(N2C(=O)NC(=O)/C(=C\C=C\c3ccco3)C2=O)cc1C
inactive: Potency [2] | Potency [3] | Potency [4] | outcome [8] | Potency [9]
active: Potency [1] 33.8 µM

Cc1ccc(CN2CCCN(Cc3ccccc3C)S2(=O)=O)cc1
inactive: Potency [1] | Potency [2] | Potency [3] | Potency [4] | outcome [8] | Potency [9]

COc1ccc(OCC(=O)N2CCN(CC3CC4C=CC3C4)CC2)cc1 (configuration not stated)
inactive: Potency [1] | Potency [2] | activation [3] 6.59% [at 17.1 µM, percent relative to cAMP agonist control] | activity change, negative = inhibition [4] 6.27% [at 12.7 µM] | activity change, negative = inhibition [8] -7.66% [at 30.8 µM]

CCN(CC)C(=O)Cn1cc(C=C2C(=O)N(C)C(=O)N(C)C2=O)c2ccccc21
inactive: Potency [10] | Potency [2] | activation [3] 4.19% [at 17.1 µM, percent relative to cAMP agonist control] | activity change, negative = inhibition [4] 3.22% [at 12.7 µM] | activity change, negative = inhibition [8] -5.5% [at 30.8 µM]
active: Potency [1] 79.4 µM

CCCCn1c(NS(=O)(=O)c2ccc(C)cc2)c(C(=O)OCC)c2nc3ccccc3nc21
inactive: Potency [2] | Potency [3] | outcome [8]
active: Potency [1] 75.7 µM | Potency [4] 23.9 µM

COC(=O)C1=C(c2cc3ccccc3s2)C[C@@H]2CC[C@H]1N2C(=O)NCc1ccc(C(F)(F)F)cc1
inactive: Potency [1] | Potency [2] | Potency [3] | Potency [4] | Potency [9]

CCn1c(O)c(C=Nc2ccc(N3CCOCC3)cc2)c(=O)n(CC)c1=S
inactive: Potency [1] | Potency [2] | Potency [4] | outcome [8]
active: Potency [10] 9.19 µM | Potency [3] 112 µM

CC1=C(O)C(=O)C=C2C1=CC=C1C2(C)CCC2(C)C3CC(C)(C(=O)O)CCC3(C)CCC12C (configuration not stated)
active: Potency [1] 33.8 µM | Potency [4] 0.953 µM
inactive: Potency [2] | Potency [3] | outcome [8] | Potency [9]

COc1ccc(-n2c(O)c(/C=C/C=Nc3ccccc3)c(=O)[nH]c2=O)cc1
active: Potency [2] 100 µM | Potency [3] 89.1 µM | Potency [4] 16.9 µM | Potency [9] 35.5 µM
inactive: Potency [1] | outcome [8]

Cn1cc(C=C2C(=O)NC(=O)NC2=O)c2ccccc21
inactive: Potency [1] | outcome [8]
active: Potency [2] 79.4 µM | Potency [3] 63.1 µM | Potency [4] 75.7 µM

CCN(CC)c1ccc(N=Cc2c(O)n(CCC3=CCCCC3)c(=O)[nH]c2=O)cc1
inactive: Potency [2] | Potency [3] | Potency [4] | outcome [8] | Potency [9]
active: Potency [1] 75.7 µM

CCN(CC)c1ccc(N=Cc2c(O)n(-c3cc(OC)ccc3OC)c(=O)[nH]c2=O)cc1
inactive: outcome [5] | activity change, negative = inhibition [6] -6.84% | outcome [11] | Potency [7] > 20.6 µM | Potency [1] | activation [3] 4.47% [at 17.1 µM, percent relative to cAMP agonist control] | activity change, negative = inhibition [4] -9.2% [at 12.7 µM] | activity change, negative = inhibition [8] -4.74% [at 30.8 µM]
active: Potency [2] 70.8 µM
